About 79,000 compounds went through this panel and 15% of them were active in at least one assay; those are over-represented in the sample as a whole. Rule as the data show it: active = growth inhibition above about 70%; inactive = the rest.
Columns and labels:
[1] = NCI Yeast Anticancer Drug Screen. Data for the rad50 strain (AID 155);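 also: 0% = growth of vehicle-only cultures of the same strain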; conditions: S. cerevisiae rad50 strain growth inhibition; at 50.0 µM; active compounds read high
How it was run: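 Cells are treated with compound, grown, and their growth is then scored against vehicle-only cultures of the same repair-deficient yeast strain.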

[2] = NCI Yeast Anticancer Drug Screen. Data for the mec2-1 strain (AID 157); conditions: S. cerevisiae mec2-1 strain, at 50.0 µM, active compounds read high
How it was run: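 Mutant yeast (mec2-1) grown with compound; growth inhibition relative to vehicle control reported.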

[3] = NCI Yeast Anticancer Drug Screen. Data for the sgs1 mgt1 strain (AID 161);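 also: 0% = growth of cultures given vehicle only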; conditions: S. cerevisiae sgs1 mgt1 strain, at 50.0 µM, active compounds read high
How it was run: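 Yeast cells carrying a defined DNA-repair defect were exposed to test compounds. Growth inhibition was measured relative to vehicle-treated controls.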

[4] = NCI Yeast Anticancer Drug Screen. Data for the cln2 rad14 strain (AID 165);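 also: 0% = growth equal to vehicle treated cultures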; conditions: S. cerevisiae cln2 rad14 strain, at 50.0 µM, active compounds read high
How it was run: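 Readout is yeast growth inhibition versus vehicle-treated controls, using a strain with cln2 and rad14 alterations exposed to compound.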

[5] = NCI Yeast Anticancer Drug Screen. Data for the bub3 strain (AID 167); conditions: S. cerevisiae bub3 mutant strain, at 50.0 µM, active compounds read high
How it was run: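 Part of a panel of yeast mutants defective in DNA damage repair or cell cycle regulation. Each strain is grown with compound, and inhibition is calculated relative to solvent-treated cultures.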

[6] = NCI Yeast Anticancer Drug Screen. Data for the mlh1 rad18 strain (AID 175); conditions: S. cerevisiae mlh1 rad18 strain growth inhibition; at 50.0 µM; active compounds read high
How it was run: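 Genetically defined yeast (DNA repair-deficient) exposed to compounds; growth inhibition determined relative to vehicle.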

Measured: growth inhibition

CCOC(=O)CC(C(=O)OCC)C(=O)OCC
inactive: [1] -7.4% | [2] -11.4% | [3] -8.1% | [4] -6.35% | [5] 5.45% | [6] -4.1%

NC(=O)Nc1ccc(S(=O)(=O)c2ccc(N)cc2)cc1
inactive: [1] 0.5% | [2] -5.2% | [3] 12.5% | [4] -5.35% | [5] 4% | [6] -15.7%

Cc1cc2nc(N3CCOCC3)n(C3OC(CO)C(O)C3O)c2cc1C (configuration not stated)
inactive: [1] -6.6% | [2] 5.75% | [3] 23.2% | [4] 1.55% | [5] -8.95% | [6] 3.95%

C=CC12CCC(CC1)n1c(=O)n(C)c(=O)n12
inactive: [1] -8.05% | [2] -11.7% | [3] -11.4% | [4] -34.5% | [5] -18% | [6] -6.8%

CCOC(=O)C(O)(NC(C)=O)C(F)(F)F (configuration not stated)
inactive: [1] 27.9% | [2] -3.9% | [3] -0.8% | [4] 17.4% | [5] 0.2% | [6] -47.4%

CCCCCCCCCCCCCCCCS(=O)(=O)N/N=C/c1ccc(N(C)C)cc1
inactive: [1] 26.1% | [2] 13.3% | [3] 17.1% | [4] 12.3% | [5] 1.95% | [6] 13.7%

O=c1c2cc([N+](=O)[O-])ccc2n2n1CCCC2
inactive: [1] 15.1% | [2] 9.45% | [3] -13.8% | [4] 16.9% | [5] -16% | [6] -10.4%

O=S(=O)(O)c1cc(Cl)c(O)c(Cl)c1
inactive: [1] 7.25% | [2] -21.8% | [3] 9.15% | [4] -41.9% | [5] 6.8% | [6] 23.2%

CSc1ccc(NC(=O)c2cccc([N+](=O)[O-])c2C(=O)O)cc1
inactive: [1] 5.05% | [2] 8.25% | [3] 13.2% | [4] -6.35% | [5] 15.2% | [6] 1.6%

COC(=O)C1C2C=CC(C2)C1C(=O)OC (configuration not stated)
inactive: [1] -20.5% | [2] 36.5% | [3] -10.8% | [4] -27.9% | [5] -7.95% | [6] 0.1%

Cc1ccccc1CCCC(C(=O)O)C(=O)O
inactive: [1] -18.8% | [2] -7.75% | [3] 10.8% | [4] -2.8% | [5] -1.55% | [6] 1.75%

COCCCOC(=O)COc1ccccc1
inactive: [1] -11.3% | [2] -45.5% | [3] -8.65% | [4] -12.8% | [5] 11.9% | [6] -13.5%

O=C1OC(=O)c2c1ccc1ccccc21
inactive: [1] -6% | [2] -21.6% | [3] 6.8% | [4] -8.35% | [5] 0.95% | [6] 14.8%

COc1ccc(C(=O)NNC(=O)c2ccc3ccccc3c2)cc1
inactive: [1] 10.8% | [2] 1.25% | [3] 9.8% | [4] 9.95% | [5] 5.5% | [6] -7.3%

COc1ccc(/C=C/C(=O)c2c(-c3ccccc3)nn(C)c(=O)c2N2CCCCC2)cc1
inactive: [1] 7.8% | [2] -8.5% | [3] -10.8% | [4] 26.5% | [5] 7.05% | [6] 1.7%

Cc1nnnn1C12CC3CC(CC(C3)C1)C2
inactive: [1] 11.7% | [2] 5.7% | [3] -5.75% | [4] -14.3% | [5] -15.7% | [6] 15.1%

COc1cc2c(NCCCCCCO[N+](=O)[O-])ncnc2c(OC)c1OC
inactive: [1] 26.6% | [2] -5.7% | [3] 40.8% | [4] 43.8% | [5] 39% | [6] 30.6%

O=C1c2ccccc2C(=C(c2ccccc2)c2ccccc2)c2ccccc21
inactive: [1] 29.1% | [2] -19.5% | [3] -10.3% | [4] 10.6% | [5] 5.35% | [6] -4.75%

COc1cc(/C=C(\C#N)C(N)=C(C#N)C#N)cc(O)c1O
inactive: [1] -32.5% | [2] -20.8% | [3] -19.6% | [4] 0.65% | [5] -24.3% | [6] -18.8%

COC(C)CCOC(=O)c1cccc(C)c1 (configuration not stated)
inactive: [1] 9% | [2] -6.8% | [3] 3.8% | [4] -24% | [5] 24.8% | [6] 1.9%

Cc1ccc(S(=O)(=O)N(CCOS(C)(=O)=O)CCOS(C)(=O)=O)cc1
inactive: [1] 12.3% | [2] -13.2% | [3] -0.8% | [4] -2.1% | [5] 9.45% | [6] 5.25%

Cc1nn(-c2ccccc2)c(SC(C)(C)C)c1C=NCCN=Cc1c(C)nn(-c2ccccc2)c1SC(C)(C)C
inactive: [1] 28.6% | [2] 15.3% | [3] 18.2% | [4] 24.3% | [5] -5.85% | [6] 18.8%

CSC(c1ccc(Oc2ccccc2)cc1)=[N+]1CCCCC1
inactive: [1] 47.2% | [2] 13.2% | [3] 49.4% | [4] 23.2% | [5] 53.5% | [6] 23.7%

CC(=O)Oc1c(C(=O)O)cccc1-c1ccccc1
inactive: [1] -12.8% | [2] -7.1% | [3] 9.6% | [4] -15.8% | [5] 30% | [6] 4.95%

CC(=O)Oc1cc(Cl)c(Cl)cc1Cl
inactive: [1] 19.9% | [2] 29.9% | [3] -5.65% | [4] -30.4% | [5] -16.4% | [6] -2.1%

O=C(OC1CCc2ccccc2C1)c1ccc(N=Nc2ccccc2)cc1 (configuration not stated)
inactive: [1] 24.5% | [2] 5.55% | [3] 20.7% | [4] -39.8% | [5] 5.95% | [6] 18.9%

c1ccc2c(c1)N=C(c1ccc3ccccc3c1)CC(c1cccc3ccccc13)S2 (configuration not stated)
inactive: [1] 13.2% | [2] 5.25% | [3] -33.1% | [4] 33.1% | [5] 19.3% | [6] -3.15%

N#CCCCCCCl
inactive: [1] -9.35% | [2] -26.9% | [3] 10.2% | [4] 4.05% | [5] -15.6% | [6] 14.8%

O=C([O][Sb]([O]C(=O)C(Br)Br)([c]1ccccc1)([c]1ccccc1)[c]1ccccc1)C(Br)Br
inactive: [1] 15.7% | [2] 5% | [3] 20.6% | [4] -14.2% | [5] -0.1% | [6] 36.6%

Brc1cc(Br)c(Br)cc1Br
inactive: [1] 6.1% | [2] 5.7% | [3] 8.6% | [4] 13.8% | [5] -3.65% | [6] 12.3%

O=C(c1ccccc1)c1ccc2c(c1)-c1ccccc1-2
inactive: [1] 7.3% | [2] -7% | [3] 15.1% | [4] -21.1% | [5] 12.8% | [6] 12.8%

O=S(=O)(CCS(=O)(=O)c1ccccc1)c1ccccc1
inactive: [1] -11.4% | [2] -10.2% | [3] -22.9% | [4] -41.5% | [5] -15.3% | [6] -0.1%

C/C(N=NC(=S)N1CC(C)OC(C)C1)=C1\C=CC=CN1O (configuration not stated)
inactive: [1] -7.3% | [2] -2.15% | [3] 11.8% | [4] 12.3% | [5] 13.8% | [6] 8.85%

CC(=O)OC[C@H]1O[C@@H](O[C@H]2[C@H](OC(C)=O)C=CO[C@@H]2COC(C)=O)C(OC(C)=O)[C@H]2OC(C)(C)O[C@H]21 (some centres not stated)
inactive: [1] -9% | [2] -14.8% | [3] -18.9% | [4] 3.5% | [5] 7.05% | [6] 4.95%

COC(=O)c1ccccc1CC1Cc2cc3c(cc2C1)CCC3
inactive: [1] 20.5% | [2] 7.1% | [3] -0.7% | [4] 12.9% | [5] 4.3% | [6] 5.45%

c1ccc(C(=C2CCC2)c2c3ccccc3cc3ccccc23)cc1
inactive: [1] -10.1% | [2] 9.4% | [3] -7% | [4] 5.8% | [5] -17.9% | [6] -20.1%

Cc1oc2ccccc2c(=O)c1CO
inactive: [1] -12.6% | [2] 13.2% | [3] 2% | [4] -9.85% | [5] -11.1% | [6] -12.2%
